Screens deposited in PubChem by several laboratories.
FXN GAA850 act: increases GAA850 frataxin promoter reporter activity; HEK293 lucGAA850 FXN promoter luciferase reporter, 24 h; percent of 10 µM SAHA response; activation, % at 6 µM; actives 0.56% (n = 360,000);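 active means activation above the average of all compounds screened plus 3 SD, cutoff fixed separately per campaign, cut at about 7.5% in these data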;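 further: 0% = DMSO wells and 100% = 10 µM SAHA wells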
Wnt bcat act: Wnt/beta-catenin pathway activation | Wnt/beta-catenin reporter cell assay, activator, plate reader | actives 1.2% (n = 300,000) | AID 743398 | activation, % at 9.35 µM; in the data active means activation above about 30%, passing the limit was not always enough; inconclusive means no clear call, values can overlap the other calls;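 further: 0% = neutral control wells and 100% = positive control wells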
MITF act: MITF TRPM1 promoter activation in melanoma cells | SK-MEL-5 TRPM1-promoter luciferase, 24 h; % of positive control, neutral wells = 0 | activation, % at 12.5 µM | actives 0.75% (n = 300,000) | AID 588334;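 active means mean activation of at least 80% with every replicate also reaching 80%; inconclusive means mean reaches 80% but some replicate falls short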;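 further: 0% = neutral control wells and 100% = parthenolide positive control wells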
esBAF inh: blocks esBAF chromatin remodeling in mouse ES cells. Bmi1-luciferase knock-in reporter, 24 h; 100% = twice the neutral-well signal. AID 602393. reporter increase, % at 12.5 µM. actives 2% (n = 350,000); in the data active means activation above about 40%; inconclusive means no clear call, values can overlap the other calls;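 further: 0% = median of the plate's neutral control wells and 100% = double that signal; a rise in the Bmi1 reporter signal indicates esBAF inhibition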
* = called active by the depositor; ? = inconclusive; · = no result given. Compounds with a hit are over-represented: about 2.8% of the library has one in this group of screens.

SMILES	FXN GAA850 act	Wnt bcat act	MITF act	esBAF inh
COc1ccc2c(c1)CCc1c-2n[nH]c1C(=O)NCCC(C)C	4.2	30.6*	55.4	2.3
Cc1cccnc1NC(=O)Nc1ccccc1	3.9	14.2	?	40.9
Cc1[nH]n(-c2ccccc2)c(=O)c1/C=C1\C=NN=C1c1ccccc1	1.4	-0.5	·	·
CC(=O)N1CCc2cc(S(=O)(=O)C(C)CC(=O)Nc3ccc(OC(F)(F)F)cc3)ccc21 (stereo unspecified)	-0.1	5.8	28.9	45.5*
O=C(COc1ccc(Cl)cc1Cl)NC(=O)NC1CCCC1	5.3	21.0	126.6*	48.0*
Cn1cccc1C(=O)C(=O)Nc1cc(Cl)cc(Cl)c1	3.0	7.2	46.1	49.0*
CCCNC(=O)Nc1ccc2c(c1)OC[C@H](C)N(CCC)C[C@@H](C)[C@@H](OC)CN(C)C2=O	·	·	·	-5.7
Cc1ccc(C(=O)NCC(=O)Nc2ccc3c(c2)CCC3)cc1C	5.0	0.3	-5.5	5.8
CNC[C@H]1Oc2c(NC(=O)NC3CCCCC3)cccc2C(=O)N([C@@H](C)CO)C[C@@H]1C	·	·	·	-2.8
N#Cc1c(-c2ccccc2)ccnc1Oc1ccccc1	-0.1	·	46.7	48.9*
COc1ccccc1S(=O)(=O)N[C@@H]1CC[C@H](CCn2cc(C3CCCCC3)nn2)O[C@@H]1CO	·	·	·	12.7
COc1ccc2cc(-c3[nH]ncc3CN3CCCCO3)ccc2c1	4.2	3.5	33.9	56.4*
O=S(=O)(N[C@@H]1CC[C@@H](CCn2cc(C3CC3)nn2)O[C@H]1CO)c1ccc(Cl)cc1	·	·	·	-3.3
CCOc1ccc(OCCN2C(=O)c3ccccc3C2=O)cc1	3.7	2.4	75.5	62.9*
CC(C)NC(=O)NCC[C@H]1CC[C@@H](NC(=O)CCN2CCCCC2)[C@@H](CO)O1	·	·	·	-3.3
Cc1cc(C)c(-c2csc(NC(=O)C3=COCCO3)n2)c(C)c1	-0.9	0.3	-8.3	28.9
C/C(=N/OC(=O)C1CC1)c1cc(-c2ccc(Cl)cc2)no1	3.3	7.6	89.4*	·
Cc1ccc(-n2nc3ccc(N)cc3n2)cc1	-4.9	·	-3.8	·
Cc1ccc(-n2c(C)cc(C(=O)COC(=O)c3c(C)noc3C)c2C)cc1	2.6	51.1*	50.2	-3.8
Clc1ccc(CONc2ncnc3nonc23)c(Cl)c1	4.7	10.5	49.6	53.3*
CCOc1ccc(C(=O)NC(Cc2ccccc2)C(=O)OC)cc1 (stereo unspecified)	4.1	·	50.0	74.3*
O=C(/C=C/Nc1ccc(F)c(F)c1)c1ccc(Br)cc1	4.8	12.3	66.1	·
Cc1cccnc1NC(=O)Nc1cccc(F)c1	3.9	3.1	·	48.3*
Nc1ccccc1C#Cc1ccc2[nH]ccc2c1	3.6	?	61.4	82.0*
CC(=O)Nc1ccc(NC(=O)CN(c2ccc(C34CC5CC(CC(C5)C3)C4)cc2)S(C)(=O)=O)cc1	9.5*	1.5	8.6	19.7
SMILES	FXN GAA850 act	Wnt bcat act	MITF act	esBAF inh
COc1ccc(-c2ccc(C(=O)NCc3ccccc3)c3occc23)c(C)c1	0.6	9.8	·	49.6*
C[C@@H]1CCCCO[C@@H](CN(C)CC2CC2)[C@H](C)CN([C@@H](C)CO)C(=O)c2cc(NS(C)(=O)=O)ccc2O1	·	·	·	-1.5
O=C(COc1ccc(F)c(Cl)c1)NC(=O)NC1CCCC1	0.3	-2.2	·	8.0
CCCC(=O)OCC(=O)Nc1ccc(N=Nc2ccccc2)cc1	4.8	50.8*	64.2	·
COC(=O)c1ccc(Nc2cc(C)nc3ccccc23)cc1	-1.0	47.6*	·	·
CC(C)CNS(=O)(=O)c1ccc(C(=O)Nc2ccc3c(c2)OCCO3)cc1	1.8	·	59.2	91.2*
O=C(Nc1ccc(C2SCCS2)cc1)c1ccccc1	3.0	48.6*	·	·
CC(NC(=O)Cc1cccs1)c1ccc2c(c1)OCO2 (stereo unspecified)	-1.9	0.3	4.3	5.1
COc1ccc2cc(C[C@@H]3CC[C@@H](CO)O3)ccc2c1	4.5	21.2	118.2*	66.6*
CNC(=O)c1ccc(-c2nc(-c3ccccc3)cs2)cc1	4.1	9.8	73.8	52.4*
COc1ccc(CNC(=O)C[C@@H]2C[C@H]3c4cc(NC(=O)CN(C)C)ccc4O[C@H]3[C@@H](CO)O2)cc1	·	·	·	-0.2
O=C(CC(SCc1ccco1)c1ccc(O)cc1)c1cccs1 (stereo unspecified)	3.0	·	66.7	71.0*
N#CCNC(=O)c1cccn1-c1ncc(C(F)(F)F)cc1Cl	1.0	38.2*	-2.8	-0.7
Cc1ccc(/C(N)=N/OC(=O)c2ccco2)cc1	1.8	?	·	-24.9
C[C@H]1CN([C@@H](C)CO)C(=O)c2cccc(NC(=O)c3cnccn3)c2O[C@@H]1CN(C)Cc1ccncc1	·	·	·	2.2
Cc1ccc(O)c(N=Cc2cccs2)c1	0.5	·	-10.2	·
C[C@H](O)C#Cc1ccc2c(c1)O[C@@H](CN(C)C(=O)CN(C)C)[C@H](C)CN([C@H](C)CO)S2(=O)=O	·	·	·	0.6
Clc1ccc(-c2noc(CN3CCCC3)n2)cc1	3.2	0.1	·	44.3*
N#C/C(=N\Nc1ccccc1[N+](=O)[O-])C(=N)N1CCCCC1	2.7	54.2*	57.5	51.0*
O=C(CSc1ncnc2ccccc12)N1CCNC1=O	1.6	14.2	24.9	41.8*
C[C@@H]1CN([C@H](C)CO)C(=O)c2c(c3ccccc3n2C)-c2ccccc2CO[C@H]1CN(C)Cc1ccncc1	·	·	·	2.8
O=C(CCn1c(=O)c2sccc2n(CC(=O)NCc2ccco2)c1=O)NCc1ccccc1	-1.8	-3.5	-3.5	-2.2
CC1CCCN(CCCOc2ccc(Cl)cc2Br)C1 (stereo unspecified)	4.1	7.9	20.4	·
CC(=O)Nc1ccc(-c2csc(NCCc3ccccc3)n2)cc1	2.4	2.6	·	46.7*
C[C@@H]1CN([C@@H](C)CO)C(=O)Cc2cc(NS(=O)(=O)c3cccs3)ccc2O[C@H]1CN(C)Cc1ccccc1	·	·	·	-6.4
SMILES	FXN GAA850 act	Wnt bcat act	MITF act	esBAF inh
C[C@H]1CCCCO[C@H](CN(C)Cc2ccccc2)[C@@H](C)CN([C@@H](C)CO)C(=O)c2cc(NS(=O)(=O)c3cn(C)cn3)ccc2O1	·	·	·	4.8
CCCC(=O)N/C(N)=N/c1nc2ccccc2o1	3.4	46.4*	87.6*	·
Cc1ccc(-c2noc(CSc3ccccc3)n2)cc1	4.3	51.7*	102.2*	-0.5
COCOCCn1cc(CN2CCS(=O)(=O)N(Cc3ccc(-c4ccc(Cl)nc4)cc3)C(CC(C)C)C2=O)nn1 (stereo unspecified)	3.4	-0.5	·	45.3*
COc1cccc(NC(=S)Nc2cc(C)cc(C)n2)c1	6.7	54.4*	·	?
CCCC(=O)Nc1ccc2c(c1)OC[C@H](C)N(C(=O)CN(C)C)C[C@@H](C)[C@H](OC)CN(C)C2=O	·	·	·	-3.3
Cc1ccc(Oc2nc3c(c(=O)n(C)c(=O)n3C)n2C)cc1C	-0.8	-2.1	22.6	·
Cc1nc2ccc(C(=O)OCc3ccccc3Br)cc2nc1C	2.7	0.0	71.2	102.2*
O=C(CC1CCCC1)Nc1ccc2c(c1)CCC2	2.6	3.8	42.9	84.4*
CC(=O)N1[C@H](C(=O)NCC2CC2)[C@@H](CO)[C@@H]2Cn3c(ccc(-c4ccccc4F)c3=O)[C@@H]21	·	·	·	-2.6
CCOC(=O)c1c(C)oc2c1c(C(c1cccnc1)N1CCCCC1)c(O)c1ccccc12 (stereo unspecified)	0.6	·	77.0	·
COc1ccc(-c2cnc3c(c2)C(=O)N([C@H](C)CO)C[C@H](C)[C@H](CN(C)C(=O)C2CC2)O3)cc1	·	·	·	-4.9
Cc1ccc(C(=O)Nc2sc3c(c2C#N)CCCCC3)cc1C	4.8	·	119.0*	·
CCc1sc(C(=O)Nc2cccnc2)cc1Br	0.5	9.1	44.2	50.3*
